# Source: PubChem BioAssay
# Abeta yeast res: qHTS for compounds that reverse cellular toxicity of Amyloid beta (A-beta) peptide in yeast: Primary Screen; 410,000 compounds, 0.063% hits; Potency, µM (titrated, usually from 46.1 µM), usual class: activators; yeast expressing A-beta42, growth rescue, OD600, 48 h; response scale: 0% DMSO, 100% iron-clioquinol control; AID 1347071, 2019; note: nearly all actives have a fitted effect of over 55% in size
#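 Yeast A-beta toxicity model in growth medium with pinned compounds, 48 h at 30 C; growth read as absorbance at 600 nm. Normalized to FeCl3/clioquinol equimolar mix (positive) and DMSO (negative).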
# aSyn yeast inh: qHTS of alpha-syn Inhibitors | Yeast expressing alpha-synuclein, growth rescue, BacTiter-Glo, 24 h | Potency, µM (highest dose often 46.1 µM), without a hit: top-dose growth rescue (activation), actives largely listed as activators | 370,000 compounds, 0.14% hits; note: % of control where 0% means no effect; nearly all actives have a fitted effect of over 65% in size
#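 Galactose-induced alpha-syn yeast (OD600=0.02, raffinose-pregrown) + pinned cpd, 24 hr, 30 deg C; growth by BacTiter-Glo luminescence. Growth restoration scores as activation.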
# TDP43 rescue: qHTS of TDP-43 Inhibitors. TDP-43 expressing yeast growth rescue, BacTiter-Glo, 24 h. 410,000 compounds, 1.8% hits. Potency, µM (highest dose often 46.1 µM), for inactives: at the highest dose growth rescue (activation), hits mostly activators; note: % of control where 0% means no effect; nearly all actives have a fitted effect of over 50% in size
#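 Yeast expressing TDP-43 (pregrown in raffinose, seeded at OD600=0.02 in galactose medium) exposed to compounds 24 hr at 30 deg C. Growth read by BacTiter-Glo luminescence; rescue of toxicity appears as increased signal.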
# FUS suppressor: qHTS for Suppressors of FUS Proteinopathy: Primary screen using FUS-linked yeast assay. 390,000 compounds, 0.24% hits. Potency, µM (top dose mostly 76.6 µM), most hits filed as activators. S. cerevisiae FUS-expressing, growth rescue, OD600, 24 h;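 note: plate controls were DMSO vehicle for no effect and reference control for full effect; nearly all actives have a fitted effect of over 55% in size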
#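 Steps: raffinose overnight preculture; dilution to OD 0.005 in 2% galactose minimal medium; compound addition (concentration series); 24hr at 30C, 99% humidity; absorbance read at 600 nm.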
# GRP78 ERSR act: qHTS for Inducers of the Endoplasmic Reticulum Stress Response (ERSR) in Human Glioma: qHTS | U87-MG GRP78 promoter luciferase reporter, 16 h | Potency, µM, for inactives: top-dose activation, most hits filed as activators | 420,000 compounds, 0.02% hits | AID 602332, 2012; note: series mostly up to about 76 µM; % of control where 0% means no effect; nearly all actives have a fitted effect of over 35% in size
#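 ERSR induction read as luciferase luminescence (Bright-Glo, 10 min at room temperature) in stably transfected human U87-MG glioma cells exposed to compounds for 16 h, using GRP78 as sensor.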
# MBNL1-CUG inh: qHTS Assay for Inhibitors of MBNL1-poly(CUG) RNA binding | Muscleblind-like protein 1 (Homo sapiens), Q9NR56 | TR-FRET MBNL1-His/biotin-(CUG)12 binding, 665/545 ratio | Potency, µM (series often up to 57.5 µM), for inactives: top-dose activity change, negative = inhibition, hits mostly inhibitors | 280,000 compounds, 0.036% hits; active = well fitted inhibition curve with a large enough effect in the signal ratio, with a control signal flat, not every such curve was filed as active; inconclusive = small, poorly fitted or top-dose-only effect, or effect the other way, or a change in a side signal; inactive = no such curve, though single readings can be large or run the other way; the % refers to the signal ratio; note: % is set by controls: 0 for no effect and ±100 for the full control effect
# Target sequence (Q9NR56 whole entry, looked up): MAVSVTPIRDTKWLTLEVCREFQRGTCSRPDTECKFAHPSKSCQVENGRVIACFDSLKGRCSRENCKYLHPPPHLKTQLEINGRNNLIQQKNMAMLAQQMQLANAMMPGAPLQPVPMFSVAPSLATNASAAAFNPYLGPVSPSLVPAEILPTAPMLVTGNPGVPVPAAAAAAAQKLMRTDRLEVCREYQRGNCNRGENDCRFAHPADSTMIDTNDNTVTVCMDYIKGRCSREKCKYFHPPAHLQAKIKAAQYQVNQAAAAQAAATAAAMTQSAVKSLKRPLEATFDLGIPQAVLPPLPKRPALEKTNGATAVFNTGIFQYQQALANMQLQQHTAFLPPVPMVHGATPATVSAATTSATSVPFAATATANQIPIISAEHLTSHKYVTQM
#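 Compound titration spanned 92 nM–58 uM against the MBNL1-His/biotin-(CUG)12 complex. After 60 min at room temperature with 5 nM streptavidin-XL665 and 0.055 ng/ul terbium anti-His, ratiometric 665/545 nm emission (Ex 340 nm) normalized to controls.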
# * = called active by the depositor; i = inactive; ? = inconclusive; · = not tested or not shown. A selection: hits, their analogues and other compounds. The true share with any hit is near 2%. Unless noted, calls come from the whole dose curve; as a rule, active = well fitted curve in the direction sought with a large enough effect; inconclusive = small, poorly fitted or top-dose-only effect, or another doubt; inactive = no such curve, though single readings can be large; an effect the other way counts as inactive or inconclusive. Potency is the fitted concentration of half-maximal effect.
SMILES,Abeta yeast res,aSyn yeast inh,TDP43 rescue,FUS suppressor,GRP78 ERSR act,MBNL1-CUG inh
CCCCCCCCN1C(=O)[C@@H](CC(=O)N2CCCC2)C[C@@]2(C(=O)OC)C1=C[C@H](C(C)C)O[C@@H]2C1CC1,·,·,·,13µM*,·,·
O=CNc1cc(-c2ccccc2Oc2ccccc2)cn2c(-c3ccc(F)cc3)cnc12,i,20%,16µM*,?,0%,·
CCCn1ccc2c(OCC(=O)Nc3ccc(F)cc3F)cccc2c1=O,i,·,22µM*,i,-1%,·
Cc1sc2ncn(CC(=O)N3CCN(c4cccc(Cl)c4)CC3)c(=O)c2c1S(=O)(=O)N1CCC(C)CC1,i,·,2%,25µM*,-2%,·
COc1ccc(CN2C(=O)c3cccnc3C2Nc2cc(Cl)ccc2OC)cc1 (configuration not stated),i,7%,-12%,i,7%,?
CC1(C(=O)O)CCCN(C(=O)C2(c3ccc(Cl)cc3)CCCC2)C1 (configuration not stated),i,-8%,18µM*,i,-3%,·
Cc1cccc(Cn2c(-c3cccc(Br)c3)nc3ccccc32)c1,i,·,14µM*,i,-1%,·
Cc1ccccc1NS(=O)(=O)c1cc(C(=O)N2CCCC2)ccc1Cl,i,-1%,11%,·,-6%,3%
O=C(CN1CCCN(Cc2ccccc2F)S1(=O)=O)Nc1ccc(F)c(Cl)c1,?,·,11µM*,i,-4%,·
CS(=O)(=O)c1ccc2nc(NC(=O)c3ccc(Cl)cc3)sc2c1,i,4%,·,i,1%,?
CC(/C=N/NC(=O)c1cc(C(C)C)[nH]n1)=C\c1ccccc1,i,4µM*,17%,i,4%,9%
O=C(c1ccc(C#Cc2ccccc2)cc1)N1CCC(O)CC1,·,·,·,i,·,·
COc1cccc(/C=C2\CCc3ccccc3C2=O)c1,i,-3%,0%,i,-8%,-3%
CC(=O)c1cccc(NC(=S)NC(=O)c2cncc(Br)c2)c1,i,-6%,-8%,?,-1%,-3%
COCC(=O)Nc1cc(C(=O)N2CCN(c3ccccc3)CC2C)c2c(c1)nc(-c1ccncc1)n2C (configuration not stated),·,·,·,·,-1%,·
O=C(Nc1ccc(N2CCOCC2)nc1)c1ccc(Cl)cc1,i,2%,12%,i,1%,0%
CCOC(=O)c1c(-c2ccc(OC)cc2)csc1/N=C/C1=C(O)CCCC1=O,i,11%,8.9µM*,?,-13%,?
O=C(Oc1cccc(-n2cnnn2)c1)C1CCCCC1,i,·,11µM*,i,1%,3%
O=C(c1cc(-c2ccccc2)on1)N1CCOc2ccc(CN3CCOCC3)cc2C1,·,·,·,·,-1%,·
CC(C)C(c1nnnn1C1CCCCC1)N1CCCc2ccccc21 (configuration not stated),i,1%,2%,i,-1%,-26%
CC(=O)Nc1cc(C(=O)NCc2ccc(C)cc2)ccc1Sc1ccc(C)cc1,i,·,20µM*,?,-1%,·
Cc1cccc(/C(N)=N/OC(=O)c2cccnc2)c1,i,-8%,11µM*,i,-6%,-8%
CCN1C(=O)[C@H]2[C@@H](c3ccc(-c4ccc(Cl)c(Cl)c4)c(OC)c3)N3CCCC[C@@]3(C(=O)OC)[C@H]2C1=O,i,?,3%,25µM*,-6%,·
CO[C@H]1[C@H](NC(=O)C(C)C)c2ccccc2C12CCN(Cc1c(C)nn(C)c1Cl)CC2,·,·,·,·,-6%,·
COc1cccc(C(=O)/C=C/c2ccc(OCC#N)c(OC)c2)c1,i,?,20µM*,i,-8%,·
SMILES,Abeta yeast res,aSyn yeast inh,TDP43 rescue,FUS suppressor,GRP78 ERSR act,MBNL1-CUG inh
N/C(=N\OC(=O)c1ccc(Br)o1)c1ccccn1,i,0%,14µM*,i,-15%,-5%
COC(=O)[C@H](C(C)C)N1Cc2nnn(CC3CCCCC3)c2-c2cc(F)ccc2S1(=O)=O,·,·,·,i,·,·
CC(=O)Nc1ccc(Nc2ncnc3c2c(-c2ccccc2)cn3-c2ccccc2)cc1,i,·,?,i,-2%,·
CCOc1cc(-c2cc(-c3ccc(N)cc3)nc(N)c2C#N)ccc1O,i,-24%,16µM*,i,-7%,26%
CC(CC(c1ccccc1)c1ccccc1)NC(C)(C)C (configuration not stated),·,·,·,·,-4%,·
O=CNc1cc(-c2ccccc2)cn2c(-c3ccc(F)c(Cl)c3)cnc12,i,-13%,?,i,3%,·
COc1cc(-c2nnc(SCC(=O)N3c4ccccc4Sc4ccccc43)o2)cc(OC)c1OC,i,23%,7%,i,-4%,-5%
Cc1ccc(CCNC(=O)c2sc3nc4n(c(=O)c3c2C)CCCC4)cc1,i,·,16µM*,i,-1%,·
Cc1[nH]nc(-c2ccc(O)cc2O)c1-c1ccc(Cl)cc1,i,1%,20µM*,i,4%,1%
COC(=O)c1cc(-c2cccc3c2sc2ccccc23)c(=O)n2c1CCC2,·,·,·,i,·,·
Brc1ccc(-c2csc(N3CCNCC3)n2)cc1,·,·,·,i,·,·
O=C1C(=Cc2ccccn2)CCc2ccccc21,i,1%,18µM*,i,-4%,·
CC(C)c1c(C(=O)NCC(C)(C)N2CCOCC2)cnn1-c1nccc(-c2ccccc2F)n1,·,·,·,·,-3%,·
Cc1c(C(=O)N2CCN(Cc3nccn3C)CC2)oc2c(F)cccc12,i,1%,?,i,1%,·
COC(=O)[C@]1(CNC(=O)C(C)(C)C)CC(=O)N(Cc2ccc(Cl)cc2)[C@@H]1c1ccc(OC)cc1,·,·,·,i,·,·
COC(=O)c1cc(CNC(=O)c2ccccc2F)cc(NC(=O)c2ccccc2OC)c1,·,·,·,·,3%,·
COC(=O)c1ccc(N=Nc2ccccc2)cc1,i,1%,16µM*,i,3%,17%
COc1ccc(NS(=O)(=O)c2ccc3oc4ccccc4c3c2)cn1,i,22µM*,?,i,0%,-1%
O=c1cc2c(nn1Cc1cccc([N+](=O)[O-])c1)-c1ccccc1CC2,i,2%,28µM*,i,-3%,13%
COC(=O)c1ccccc1C(=O)N1CCOc2ccc(CN3CCN(c4ccccn4)CC3)cc2C1,·,·,·,·,-2%,·
